# The supplement of paper PMC3334620
# Whole data set: some 33,000 sequences, median “E-score (-0.5 to 0.5)” near -0.013, cut for the highest 2% near 0.3. The list comes from a sample in which the highest values are over-represented; it also holds similar and randomly drawn sequences.
# Biological target: T1, Msn1 (UniProt P22148)
# T1 sequence: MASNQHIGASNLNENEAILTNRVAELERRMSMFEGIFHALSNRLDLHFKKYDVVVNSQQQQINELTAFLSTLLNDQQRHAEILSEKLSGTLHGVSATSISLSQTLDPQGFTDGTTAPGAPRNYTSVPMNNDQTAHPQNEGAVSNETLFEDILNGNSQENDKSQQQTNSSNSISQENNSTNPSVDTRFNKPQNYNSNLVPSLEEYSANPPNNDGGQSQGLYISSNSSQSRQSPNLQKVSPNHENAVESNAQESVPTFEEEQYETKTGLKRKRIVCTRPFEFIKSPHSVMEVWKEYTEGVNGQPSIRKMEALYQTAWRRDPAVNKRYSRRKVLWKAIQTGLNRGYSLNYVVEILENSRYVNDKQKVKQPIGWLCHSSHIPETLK
# Experiment: PBM E-score (8-mer binding enrichment) (E-score (-0.5 to 0.5)); higher = stronger / more preferred TF binding
# Conditions: protein concentration: 200 nM; construct: GST-full length
# In short: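 Using PURExpress in vitro transcription/translation, GST-tagged yeast transcription factors were made in full-length or DNA-binding-domain form. These were applied at about 100-200 nM to double-stranded universal all-10-mer Agilent arrays, and bound protein was detected with fluorescent anti-GST. Scans were normalised with masliner before the Universal PBM Analysis Suite assigned E-scores to ungapped eight-base words pooled with their reverse complements.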
row,Sequence,PBM E-score
1,GACATATC,0.451
2,AGATTAAT,0.0857
3,CTATGTGC,-0.0695
4,CATCTCGA,0.149
5,CCGTGTCC,0.413
6,ACATATGT,0.28
7,CGGATGTC,0.348
8,GAGGCGCC,-0.178
9,GATGGAAA,-0.126
10,AAGCGCTT,0.312
11,TAGAGACA,0.377
12,AACAGACA,0.295
13,CGAATGTC,0.386
14,AGAAATCC,-0.0711
15,ATCAGGAG,-0.0236
16,TCCTTCGA,0.11
17,ATATTTTC,0.226
18,GATGTCAA,0.0785
19,CGTCCCGC,0.0266
20,ACTCCTCG,-0.00289
21,GCACGACA,-0.045
22,CAAATGTG,0.229
23,GCGAGATA,0.09
24,ATTGTCCG,0.468
25,ACAAATAG,0.322

row,Sequence,PBM E-score
1,AATGGAAT,0.238
2,CGATAAAG,0.119
3,AGCCACGA,-0.181
4,ATTCGGAG,0.0972
5,ACAAATGC,0.304
6,AGTATGTC,0.353
7,CGCATTTA,0.193
8,ACTGACCT,-0.063
9,CCAGGACG,0.109
10,CAATAAGC,0.00863
11,ACATTGTC,0.411
12,GATTGTCC,0.458
13,AGTTGTGA,0.137
14,AGATGACA,0.157
15,GGACATTA,0.489
16,CAAGTCCC,0.148
17,ACGTTGCC,-0.241
18,AGGTCCAA,-0.00743
19,GCAGAGGC,-0.241
20,AGCGAACG,-0.274
21,TTACATAA,0.0155
22,CATGACAA,0.383
23,CAGAACAC,-0.0663
24,TTATTAAA,0.29
25,ACACATCC,0.0829

row,Sequence,PBM E-score
1,ACGATAGT,0.0402
2,AAATGTTG,-0.0982
3,GAGTCATC,-0.114
4,ACGCAAGC,-0.0684
5,ATGCGTTA,-0.0377
6,CGCATGTC,0.426
7,ATATTCCA,0.212
8,CAAAAAGA,0.0247
9,ACAAGACG,0.0049
10,CTCCGGAC,0.224
11,GTGTCTTA,0.04
12,GAGCCTTA,-0.168
13,TAATGACA,0.307
14,CCTTTGAA,-0.154
15,TACATTAA,0.277
16,GAGGGCCA,-0.104
17,ATAAGTCC,0.422
18,CGCGGACC,0.0148
19,AAACAGGG,0.09
20,CCGTGACA,0.164
21,ATTGTGTA,0.14
22,ACGCTGGG,-0.406
23,ATGTCTTC,0.293
24,CCACTTGC,-0.132
25,CACATGTC,0.431

row,Sequence,PBM E-score
1,ATAAGTCG,0.0746
2,ATGGACCC,-0.0808
3,AAGGACGA,0.0414
4,ACAAACAG,0.276
5,CCGGTACG,-0.262
6,CACATCTA,0.0157
7,AGGACCAG,-0.141
8,AACCACGT,-0.0931
9,CCCAGACA,0.199
10,TACACTGA,0.0723
11,GCTGTCCA,0.159
12,TTGGACAA,0.47
13,AATTGTAC,0.365
14,ACAATGTG,0.0288
15,CCAGGACC,-0.105
16,AGATTTTG,0.0738
17,ACCGCCAG,-0.04
18,ACCCGTTA,0.00896
19,AAGGACCC,-0.0634
20,GGGGGAAC,-0.456
21,CACACTGG,-0.259
22,AGTATCAA,0.217
23,AATTGTCG,0.362
24,CACATACC,0.0401
25,CCGGGACA,0.457

row,Sequence,PBM E-score
1,CGGAGGAA,-0.131
2,TAGACAAA,0.446
3,ACAGGACA,0.421
4,GGATGGAC,0.178
5,GGCAGCGA,-0.245
6,AACGAATA,-0.0354
7,TCAGTTCA,-0.039
8,ATCTTGTC,0.246
9,CACAATGG,0.0832
10,ACGTCCCG,0.0295
11,GGACATAA,0.477
12,ACAAACGC,0.172
13,ACTAAAAG,0.0984
14,ACCGAGAA,0.149
15,AAAGGCCG,-0.00669
16,ACAAAAAA,0.225
17,ATACCTAG,-0.0479
18,CGTGCTGC,-0.144
19,CCGCTTCC,-0.183
20,ACAGGGAT,-0.147
21,CGATAACC,0.0193
22,GACAGGAA,0.323
23,ATAGGGCC,-0.158
24,GTGGACAA,0.468
25,CCAGGGAC,0.0428

row,Sequence,PBM E-score
1,ATTCCGGG,0.14
2,ACTTGTGA,-0.103
3,CTTGTACC,0.286
4,GAGACCTA,-0.0946
5,CCAGTACA,0.177
6,AAAGACAA,0.418
7,AGCTCCAT,-0.251
8,AAATTAAA,0.355
9,CAGACAAG,0.28
10,GGATGTCA,0.305
11,AACATGTA,0.186
12,TTAGAAAA,0.109
13,GTGGACGA,0.18
14,AGCTGGAG,-0.251
15,AAAGGACC,-0.105
16,GATGTCTA,0.239
17,GCATGTAA,-0.12
18,ATTATGTA,0.149
19,CTTGTCGA,0.0891
20,TACAAATA,0.281
21,GACAGACA,0.414
22,GATCTTAC,0.00117
23,AATTTGAC,0.194
24,AGATGTGA,-0.0694
25,ATATATTC,0.163

row,Sequence,PBM E-score
1,AGGTACAA,0.394
2,ATGAGACC,-0.0403
3,GAACATCC,0.162
4,GACACGCA,0.198
5,GTTGATTA,0.135
6,AATATTAA,0.318
7,CAGACAAC,0.212
8,TATAGATA,0.0139
9,TAATGTAA,0.114
10,CACATGCC,0.0209
11,AGCCATCC,-0.277
12,CCTGCAAA,-0.188
13,ACGTGCCT,-0.148
14,CCATGTCC,0.434
15,CTCGGTAC,0.0483
16,ATGGGACG,-0.188
17,GGAACAAC,0.0504
18,GACAGAAA,0.291
19,GCAGCCCA,-0.0983
20,AACCTGGT,0.00051
21,TACACATA,0.0567
22,CACAGACG,-0.0835
